Screening results: PubChem BioAssay, National Center for Advancing Translational Sciences (NCATS)
BRCA1 expr up – increases BRCA1 expression | 1.1% of 380,000 active | Potency, µM (highest dose often 46.1 µM), inactives show top-dose activation, usual class: activators | MCF7-BRCA1-FFLuc reporter, luminescence, 48 h; response scale: scaled: vehicle 0%, 10 µM genistein 100% | AID 624202; also: potency is read from the fitted curve at half-maximal effect; nearly all actives have a fitted effect of over 80% in size
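48 h compound treatment of MCF7-BRCA1-FFLuc cells (phenol-red free MEM, 37 °C), then 15 min with luciferase substrate and luminescence imaging.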
IL2 activator – activators of IL-2; IL-2 activation reporter assay, cell-based qHTS; stimulated with anti-CD3/CD4/CD28 beads; in transgenic mouse T cells; activation, % (series mostly up to about 46 µM); 0.065% of 360,000 active; AID 652025; in the data active = activation above about 50%; inconclusive = mostly about 30% to 49%; also: 0% is about no effect
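First, unstimulated transgenic mouse T cells were exposed to compound for 60 min. Next, anti-CD3/anti-CD4-coated beads with anti-CD28 were added. Finally, after 18 h at 37 degrees C, EGFP and DsRed were imaged.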
Nrf2 activator – activates Nrf2 signaling. AREc32 ARE-luciferase reporter (MCF7-derived line), luminescence, 24 h. Potency, µM (titrated, usually from 46.1 µM), for inactives: at the top dose activation, actives largely listed as activators. 0.31% of 410,000 active. AID 624171; also: potency is read from the fitted curve at half-maximal effect; % of control where 0% means no effect; nearly all actives have a fitted effect of over 65% in size
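ARE activation measured as luciferase luminescence (Steady-Glo, 30 min RT) in AREc32_Fluc cells after 24 hr compound exposure at 37 deg C, 5% CO2; cells seeded overnight at 1000/well in OPTI-MEM, 5% FBS.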
ELG1 repair inh – ELG1-dependent DNA repair inhibition | 2.3% of 330,000 active | HEK293T ELG1-luciferase reporter, luminescence, 16 h; DNA damage induced by 5-fluorouridine | Potency, µM (titrated, usually from 46.1 µM), without a hit: at the highest dose activity change, negative = inhibition, hits mostly inhibitors; also: potency is read from the fitted curve at half-maximal effect; % is scaled to controls: 0 for no effect and ±100 for the full control effect; nearly all actives have a fitted effect of over 55% in size
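In this reporter screen, reduction of luminescence relative to DMSO vehicle indicated activity. Compounds and 5-fluorouridine were added together to 2,000 cells per well, incubated for 16 hr at 37 °C, then developed with ONE-Glo.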
Active calls of the source: *; [ ] = remark or other dose. This is a sample that favours compounds with a hit; in the whole collection about 3.1% have one here. Unless noted, calls follow the shape of the dose curve; as a rule, active = well fitted curve in the direction sought with a large enough effect; inconclusive = small, poorly fitted or top-dose-only effect, or another doubt; inactive = no such curve, though single readings can be large; an effect the other way counts as inactive or inconclusive.

Screening CC(C)c1ccc(NC(=O)Cn2cc(S(=O)(=O)Cc3ccccc3Cl)c3ccccc32)cc1 returned Nrf2 activator 0%.
Screening CC(C)=CCOc1c2ccoc2cc2oc(=O)ccc12 returned BRCA1 expr up 1%, IL2 activator 1, Nrf2 activator 4% and ELG1 repair inh 7%.
For CCN(CC)S(=O)(=O)c1cccc(C(=O)Nc2ccccc2C(=O)Nc2ccc(OC)cc2)c1 the results were Nrf2 activator 0%.
For CCN(CC)S(=O)(=O)c1ccc(/C=C/C(=O)Nc2cccc(F)c2)cc1 the results were BRCA1 expr up 12%, IL2 activator -5, Nrf2 activator 5% and ELG1 repair inh 13µM*.
Screening CCn1c(=O)n(CC)c2cc(S(=O)(=O)N3CCc4ccccc43)ccc21 returned BRCA1 expr up -64%, IL2 activator -3, Nrf2 activator 4% and ELG1 repair inh 16µM*.
For CCOC(=O)Cc1csc(NC(=O)Nc2ccc(F)cc2)n1 the results were BRCA1 expr up 1%, IL2 activator -5, Nrf2 activator 3% and ELG1 repair inh 7.3µM*.
For Cc1ccc(C(=O)N2CCN(c3ccc(NC(=S)NC(=O)Cc4ccccc4)cc3)CC2)cc1 the results were BRCA1 expr up -41%, IL2 activator -4, Nrf2 activator -1% and ELG1 repair inh 0%.
For C=C(C)Cn1c(SCC(=O)Nc2cc(C)ccc2C)nc2sc3c(c2c1=O)CCCC3 the results were Nrf2 activator 5%.
Cc1ccc(S(=O)(=O)N2CC3C(=O)C[C@@H](c4ccccc4)N(S(=O)(=O)c4cccc(Cl)c4)C3CC2c2ccccc2)cc1 (some centres undefined) was read as IL2 activator 0.
Screening CCOC(=O)CCCc1ccc(/C(C)=N/NC(=S)NC)cc1 returned BRCA1 expr up 25%, IL2 activator 2, Nrf2 activator 3% and ELG1 repair inh -14%.
For CCCNC(=O)c1cc(C2CCCN(C(=O)c3ccc(NC(C)=O)cc3)C2)on1 (centres undefined) the results were BRCA1 expr up 3%, IL2 activator 1 and Nrf2 activator 0%.
COc1cccc(Cn2c(=O)n(-c3cccc(Cl)c3C)c(=O)c3c4c(sc32)CN(C(C)=O)CC4)c1 was read as Nrf2 activator 0%.
Screening CC(=O)Nc1cccc(NC(=O)c2ccc(COc3ccccc3)cc2)c1 returned BRCA1 expr up 2.2µM*, IL2 activator 0, Nrf2 activator 0% and ELG1 repair inh inconclusive.
Cc1ccc(NC(=O)COc2ccc(N(C)C(=O)C(C)(C)C)cc2)cc1S(=O)(=O)N1CCCCC1 was read as BRCA1 expr up -47%, IL2 activator -1, Nrf2 activator 0% and ELG1 repair inh 8.2µM*.
For Cc1ccccc1CNC(=O)CCCn1c(=O)c2cccn2c2ccccc21 the results were Nrf2 activator 2%.
O=C(NCc1ccc2c(c1)OCO2)c1cc(-c2ccccc2)c(N2CCOCC2)s1 was read as BRCA1 expr up -8%, IL2 activator 1, Nrf2 activator 0% and ELG1 repair inh 18µM*.
For O=C(Nc1ccccc1N1CCN(C(=O)c2ccc(Cl)cc2)CC1)c1ccc2c(c1)OCO2 the results were BRCA1 expr up -5%[1.84 µM], IL2 activator 2, Nrf2 activator 4% and ELG1 repair inh 16µM*.
COc1cc(NC(=O)CNC(=O)Cn2c(C)cc3ccccc3c2=O)cc(OC)c1OC was read as BRCA1 expr up 4%, IL2 activator 0, Nrf2 activator 0% and ELG1 repair inh -10%.
CCOc1ccccc1NC(=O)N1CCC2(CC1)Oc1ccccc1C(=O)N2Cc1ccccc1F was read as Nrf2 activator 1%.
COc1cccc(NC(=O)C2CCN(S(=O)(=O)c3c(C)noc3/C=C/c3cccs3)CC2)c1 was read as Nrf2 activator 12%.
Screening Oc1cccc2ccc(/C=C/c3cccs3)nc12 returned BRCA1 expr up -45%, IL2 activator 2, Nrf2 activator 3.2µM* and ELG1 repair inh inconclusive.
Screening Cc1ccc(C(=O)N/C(=C\c2ccccc2)C(=O)NCc2ccncc2)cc1 returned BRCA1 expr up 0%, IL2 activator 2, Nrf2 activator 0% and ELG1 repair inh 1.8µM*.
For C=CCNC(=S)NNC(=O)COc1ccc(Br)cc1 the results were BRCA1 expr up 14%, IL2 activator 0, Nrf2 activator 0% and ELG1 repair inh inconclusive.
`Cc1ccc(NC(=O)CCc2ccccc2)cc1C` gave BRCA1 expr up 13µM*, IL2 activator 2 and Nrf2 activator 6%.
Cc1ccc(NC(=O)C2CCCN(S(=O)(=O)c3cccc4cccnc34)C2)cc1Cl (centres undefined) was read as Nrf2 activator 7%.
Screening Cn1cnnc1SCC(=O)Nc1ccc2nc(SCc3ccccc3F)sc2c1 returned BRCA1 expr up 4µM*, IL2 activator 1, Nrf2 activator 0% and ELG1 repair inh inconclusive.
For COc1c(C)cc(C(=O)C2CCCN(C(=O)c3ccc4[nH]ccc4c3)C2)cc1C (centres undefined) the results were BRCA1 expr up 2%, IL2 activator 1, Nrf2 activator 1% and ELG1 repair inh inconclusive.
`CSc1ccc(Cl)c(C(=O)Nc2cc(S(=O)(=O)N3CCOCC3)ccc2N2CCOCC2)c1` gave BRCA1 expr up 2%, IL2 activator 1, Nrf2 activator 0% and ELG1 repair inh 18µM*.
`CCn1cc(C(=O)NCCCOC)c(=O)c2cc(S(=O)(=O)N(C)C3CCCCC3)ccc21` gave BRCA1 expr up 0%, IL2 activator -1, Nrf2 activator 0% and ELG1 repair inh inconclusive.
Cn1c(=O)n(Cc2ccccc2)c(=O)c2c1nc1n2CCCN1Cc1ccccc1 was read as BRCA1 expr up -11%, IL2 activator 1, Nrf2 activator 0% and ELG1 repair inh -1%.
`c1ccc(-c2cn(-c3ccccc3)c3[n+]2CCS3)cc1` gave BRCA1 expr up -3%, IL2 activator -1, Nrf2 activator -1% and ELG1 repair inh 4.6µM*.
`O=c1[nH]c(CSc2nc3ccccc3[nH]2)nc2c1cnn2-c1ccccc1` gave BRCA1 expr up -52%, IL2 activator 3, Nrf2 activator 0% and ELG1 repair inh 12µM*.
`CCSc1nnc(Nc2ccccc2)s1` gave BRCA1 expr up 11µM*, IL2 activator -2, Nrf2 activator 8% and ELG1 repair inh inconclusive.
O=C(Nc1ccc2c(c1)OCO2)c1cccc(F)c1 was read as BRCA1 expr up 11µM*, IL2 activator -1 and Nrf2 activator -1%.
Screening Cc1cc2oc(=O)cc(Cn3ncc(Cl)c(Cl)c3=O)c2cc1Cl returned BRCA1 expr up -103%, IL2 activator -1, Nrf2 activator 4µM* and ELG1 repair inh inconclusive.
For CCCC(=O)Nc1nnc(SCc2cc(=O)c3cc(C)ccc3[nH]2)s1 the results were Nrf2 activator -1%.
COC(=O)c1sc(S(=O)(=O)NCc2cccs2)c(C(=O)OC)c1C was read as BRCA1 expr up 3%, IL2 activator 1, Nrf2 activator 4% and ELG1 repair inh 15µM*.
